Hit rate of the full screen: of about 66,000 compounds, about 960 (1.5%) showed an effect of 50% or more. Only a selection was taken, and strong results are over-represented in it overall.
System: Trypanosoma brucei
Test: Trypanosoma brucei 72 hour study
Type: functional, organism-based
Parameters: scale not given: in the data most compounds retested in dose-response had high values

SMILES: O=C1c2cnc(N3CCOCC3)nc2CN1Cc1cccc(F)c1
- Percent Effect (30 µM, 30.03 µM): -25.27%

SMILES: Cc1cc(OCC(=O)NCc2ccc(F)cc2)nnc1C
- Percent Effect (30 µM, 30.03 µM): 16.49%

SMILES: Cc1cc(OCCC(=O)Nc2cccc(F)c2)nnc1C
- Percent Effect (30 µM, 30.03 µM): 46.79%

SMILES: Cc1cc(OCCC(=O)NCc2ccc(F)cc2)nnc1C
- Percent Effect (30 µM, 30.03 µM): 71.51%

SMILES: Cc1noc(C)c1CN1CCC2(CC1)C(c1ccccc1)CC(=O)N2C.O=C(O)C(F)(F)F (stereo unspecified)
- Percent Effect (30.3 µM, […]): -57.86%

SMILES: COc1ccc(CC(=O)N2C[C@H]3CN(Cc4ccccn4)C[C@H]3C2)cc1.O=C(O)C(F)(F)F
- Percent Effect (30.3 µM, […]): -4.643%

SMILES: Cc1occc1C(=O)N1CCCN(Cc2nccn2C(C)C)CC1
- Percent Effect (30.3 µM, […]): 53.23%

SMILES: Cc1occc1C(=O)N1CCCN(Cc2nccn2C)CC1
- Percent Effect (30.3 µM, […]): 4.115%

SMILES: CC(C)n1ccnc1CN1CCCN(C(=O)c2cccnc2O)CC1
- Percent Effect (30 µM, 30.03 µM): -16.49%

SMILES: CCS(=O)(=O)N1Cc2[nH]nc(COCc3cccnc3)c2C1.O=C(O)C(F)(F)F
- Percent Effect (30.3 µM, […]): -37.05%

SMILES: CCC(=O)N1CC[C@H]2[C@H](C[C@@H](Cn3cccn3)N2c2nccs2)C1.O=C(O)C(F)(F)F.O=C(O)C(F)(F)F
- Percent Effect (30.3 µM, […]): -3.444%

SMILES: CC(C)N1CC[C@H]2[C@H](C[C@@H](Cn3cccn3)N2c2nccs2)C1.O=C(O)C(F)(F)F.O=C(O)C(F)(F)F.O=C(O)C(F)(F)F
- Percent Effect (30.3 µM, […]): -34.12%

SMILES: O=C(O)C(F)(F)F.O=C(O)C(F)(F)F.O=C(O)C(F)(F)F.c1cnn(C[C@@H]2C[C@@H]3CN(CC4CC4)CC[C@@H]3N2c2nccs2)c1
- Percent Effect (30.3 µM, […]): 61.8%

SMILES: CC(=O)N1CCC2(CC1)C(=O)N(CC1CCN(C)CC1)c1ccccc12.O=C(O)C(F)(F)F
- Percent Effect (30.3 µM, […]): -5.968%

SMILES: CCNc1cc2c(nn1)CCN(C(=O)c1cc3cc(C)ccc3o1)C2
- Percent Effect (10 µM): -11.72%
- Percent Effect (30.3 µM, […]): 30.23%

SMILES: CCNc1cc2c(nn1)CCN(C(=O)c1cc3ccccc3o1)C2
- Percent Effect (10 µM): -51.84%
- Percent Effect (30.3 µM, […]): 2.809%

SMILES: CCNc1cc2c(nn1)CCN(C(=O)c1cc3nc(C)ccc3o1)C2
- Percent Effect (30 µM, 30.03 µM): 62.84%

SMILES: Cn1cc(CNC2CCc3c(ccc(=O)n3Cc3ccncc3)C2)cn1.O=C(O)C(F)(F)F.O=C(O)C(F)(F)F (stereo unspecified)
- Percent Effect (30.3 µM, […]): 3.089%

SMILES: CCc1cc(N(C)Cc2ccno2)n2nc(C)c(C)c2n1
- Percent Effect (30 µM, 30.03 µM): 69.73%

SMILES: CCc1cc(N(C)Cc2ccncn2)n2nc(C)c(C)c2n1
- Percent Effect (30 µM, 30.03 µM): 25.26%

SMILES: CCc1cc(N(C)Cc2ccnc(C)c2)n2nc(C)c(C)c2n1
- Percent Effect (30 µM, 30.03 µM): -13.68%

SMILES: CC(=O)N1CCCN(C(=O)c2ccc(=O)n(C)c2)c2ccccc21
- Percent Effect (30.3 µM, […]): -14.08%

SMILES: Cn1cc(N2CC3(CCN(CC4CC4)CC3)OCC2=O)cn1.O=C(O)C(F)(F)F
- Percent Effect (30 µM, 30.03 µM): -14.55%

SMILES: O=C(NCCC1=CCCCC1)c1n[nH]c2c1CCCC2
- Percent Effect (30.3 µM, […]): 9.564%

SMILES: Cc1cc(C(=O)N2CCN(C)CC2)nn1CC(=O)NCc1cccs1.Cl
- Percent Effect (30.3 µM, […]): 4.887%

SMILES: CN1CCc2c(C#N)c(NCC3CCCO3)n3cnnc3c2C1.Cl (stereo unspecified)
- Percent Effect (30 µM, 30.03 µM): -22.69%

SMILES: CC(NC(=O)CSCC(N)=O)c1ccccc1Oc1ccccc1 (stereo unspecified)
- Percent Effect (30.3 µM, […]): 5.896%

SMILES: CN1[C@H](CN2CCCC2)C[C@@H]2CN(C(=O)c3cccn3C)CC[C@@H]21.O=C(O)C(F)(F)F.O=C(O)C(F)(F)F
- Percent Effect (30.3 µM, […]): 14%

SMILES: O=C(O)c1cc(S(=O)(=O)Nc2cnn(C3CCOCC3)c2)ccc1F
- Percent Effect (30 µM, 30.03 µM): -3.686%

SMILES: O=S(=O)(Nc1cnn(C2CCOCC2)c1)c1ccc(F)c(F)c1
- Percent Effect (30 µM, 30.03 µM): 51.53%

SMILES: Cc1ccc(S(=O)(=O)Nc2cnn(C3CCOCC3)c2)cc1C
- Percent Effect (30 µM, 30.03 µM): -12.07%

SMILES: CC(C)CS(=O)(=O)N1CCC2(CN(c3ccsc3)C(=O)CN2C)C1.O=C(O)C(F)(F)F (stereo unspecified)
- Percent Effect (30 µM, 30.03 µM): -44.48%

SMILES: O=C(CCn1ccccc1=O)Nc1ccc(C(=O)O)cc1
- Percent Effect (30 µM, 30.03 µM): 4.206%

SMILES: Cl.NCCC(=O)Nc1ccc(-c2ccccc2)cc1
- Percent Effect (30.3 µM, […]): 22.23%
- Percent Effect (10 mM, 10 mM as filed; unlikely as a test dose): 97.12%

SMILES: CC(=O)Nc1ccc(-c2ccccc2NC(=O)CN)cc1
- Percent Effect (30 µM, 30.03 µM): -52.76%

SMILES: O=C(O)C(F)(F)F.O=C([C@H]1C[C@H]2OCC[C@H]2N(CC2CC2)C1)N1CCCCO1
- Percent Effect (30.3 µM, […]): -275.5%

SMILES: O=C(O)C(F)(F)F.O=C1COC2(CCN(Cc3ccsc3)CC2)CN1
- Percent Effect (30 µM, 30.03 µM): -11.85%

SMILES: CS(=O)(=O)NCC1CCCN(Cc2ccccc2F)C1 (stereo unspecified)
- Percent Effect (30 µM, 30.03 µM): -12.86%

SMILES: COC1CCN(C(=O)Nc2ccccc2)CC(=O)N(C)c2ccccc21 (stereo unspecified)
- Percent Effect (30.3 µM, […]): 83.76%

SMILES: COC1CN(C(=O)Nc2ccccc2)CCC(=O)N(C)c2ccccc21 (stereo unspecified)
- Percent Effect (30.3 µM, […]): -31.75%

SMILES: COC1CCN(C(=O)C2CCCC2)CC(=O)N(C)c2ccccc21 (stereo unspecified)
- Percent Effect (30.3 µM, […]): -34.54%

SMILES: COCCOc1cccc(CNCc2c(C)nn(C)c2N(C)C)c1
- Percent Effect (10 µM): -49.16%

SMILES: Cc1nc(C)n(CC2CCCN(c3ncnc4ccccc34)C2)n1 (stereo unspecified)
- Percent Effect (30.3 µM, […]): 12.87%

SMILES: Cc1nc(C)n(CC2CCCN(c3ncnc4[nH]ccc34)C2)n1 (stereo unspecified)
- Percent Effect (30 µM, 30.03 µM): 50.76%

SMILES: Cc1nc(C)n(CC2CN(c3ncnc4[nH]ccc34)CCO2)n1 (stereo unspecified)
- Percent Effect (30 µM, 30.03 µM): 20.56%

SMILES: CC(C)NC(=O)[C@@]12CCO[C@@H]1CCN(Cc1ccco1)C2.O=C(O)C(F)(F)F
- Percent Effect (30.3 µM, […]): -46.6%

SMILES: COc1cc(C)c(-c2ccc(F)c3c2OC(CN)C3)cc1C (stereo unspecified)
- Percent Effect (30 µM, 30.03 µM): -14.37%

SMILES: CCN1CCn2c(C)cnc2C12CCN(C(=O)N(C)C)CC2.O=C(O)C(F)(F)F.O=C(O)C(F)(F)F
- Percent Effect (30.3 µM, […]): -17.98%

SMILES: Cc1nc(C)n(CC2CCCN2Cc2ncc(C(C)(C)C)o2)n1 (stereo unspecified)
- Percent Effect (30.3 µM, […]): 101.7%
- Percent Effect (10 mM, 10 mM as filed; unlikely as a test dose): -27.43%

SMILES: Cc1nc(C)n(CC2CCCCN2Cc2ncc(C(C)(C)C)o2)n1 (stereo unspecified)
- Percent Effect (30 µM, 30.03 µM): 13.64%

SMILES: Cc1cc(C)n(CC2CCCN2Cc2ncc(C(C)(C)C)o2)n1 (stereo unspecified)
- Percent Effect (30.3 µM, […]): 1.727%
- Percent Effect (10 mM, 10 mM as filed; unlikely as a test dose): -8.311%

SMILES: CC(C)(C)c1cnc(CN2CCC[C@H]2CO)o1
- Percent Effect (30 µM, 30.03 µM): 19.26%

SMILES: CC(C)(C)c1cnc(CN2CCCCC2Cn2cccn2)o1 (stereo unspecified)
- Percent Effect (30.3 µM, […]): -24.92%
- Percent Effect (10 mM, 10 mM as filed; unlikely as a test dose): -80.62%

SMILES: CCC1CCCCN1Cc1ncc(C(C)(C)C)o1 (stereo unspecified)
- Percent Effect (30.3 µM, […]): 100.3%
- Percent Effect (10 mM, 10 mM as filed; unlikely as a test dose): -33.47%

SMILES: CCn1ncc(-c2cc(C(F)F)nc3sc(C(N)=O)c(N)c23)c1C
- Percent Effect (30 µM, 30.03 µM): 26.92%

SMILES: N[C@H]1CC[C@@H](n2cc(C(=O)N[C@H]3CCCc4ccccc43)nn2)CC1
- Percent Effect (30 µM, 30.03 µM): -48.79%

SMILES: Cc1ccc(C(=O)N2CCCCC2CNC(N)=O)cc1F (stereo unspecified)
- Percent Effect (30.3 µM, […]): 53.34%

SMILES: CCN1CCCC(O)(c2nc(C)c(CCOc3ccc(F)cc3)s2)CC1 (stereo unspecified)
- Percent Effect (30.3 µM, […]): -11.99%

SMILES: Cn1ccnc1CN1CCC(F)(F)C2(CCN(c3cccnc3)C2)C1.O=C(O)C(F)(F)F.O=C(O)C(F)(F)F (stereo unspecified)
- Percent Effect (30.3 µM, […]): -58.8%
